# Laboratory results from PubChem BioAssay (EPA / NIEHS).
# Values joined by “and” are separate entries in the source; they are usually repeats but may differ in a detail not shown here. Identical values can stand only once. Inconclusive results are not listed. The source holds several records for some structures; these can differ, active in one and inactive in another. Active and inactive are the calls of the source. Rule for the calls, unless noted: active = hit-call score of the fitted dose curve at least 0.9, where 1 is the maximum; inactive = score below 0.9.
# How the values were obtained:
# [1] = CCTE_Shafer_MEA_acute_synchrony_index: CCTE's Neural Acute Assay for Synchrony, Shafer Lab (AID 2284027);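 note: network synchrony index of spontaneous spiking in primary rat cortical neurons on MEAs; fitted for loss of signal so actives lower synchrony relative to DMSO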
# Method in brief: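 Rat cortical cultures, DIV 13/15; spikes detected at 8x rms noise, 300-5000 Hz band-pass. Compound 0.03-40 uM, ≥3 wells; 40-min pre- and post-exposure recordings, 37 C. Readout: % change in synchrony index; loss-of-signal fit vs DMSO.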
# [2] = target: Estrogen receptor (Homo sapiens) (UniProt P03372); test: CCTE_Deisenroth_AIME_384WELL_LUC_Active: CCTE's 384-well Estrogen Receptor Transactivation Assay with AIME metabolic competence (ERTA luciferase; metabolism positive), Deisenroth Lab (AID 2284030; active = hit-call score of the fitted dose curve at least 0.9, where 1 is the maximum)
# Method in brief: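 Readout: bioluminescent luciferase induction in VM7Luc4E2 cells 24 hour after receiving medium from a 2 h rat hepatic S9 (induced, alginate microsphere) metabolism step. Concentrations 0.002 - 200 uM; activity scaled to 17beta-estradiol positive control.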
# [3] = CCTE_Shafer_MEA_dev_firing_rate_mean: CCTE's Neural Network Formation Assay for Mean Firing Rate, Shafer Lab (AID 2284031);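 for AC50: curve fitted for loss of firing so AC50 reflects decreased mean firing rate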
# Method in brief: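 Read-out: spike count/recording length, averaged over active electrodes, then AUC across days 5, 7, 9, 12. Rat cortical cultures on MEA; continuous 12-day exposure, media and treatment renewed DIV 5, 9; DMSO baseline.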
# [4] = CCTE_Shafer_MEA_dev_per_burst_spike_percent: CCTE's Neural Network Formation Assay for Percent of Spikes in a Burst, Shafer Lab (AID 2284032);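 for AC50: fitted as a decrease in burst spike percentage below DMSO baseline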
# Method in brief: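 Value is trapezoidal AUC over recordings on days 5, 7, 9 and 12 of the well-mean fraction of spikes falling in single-electrode bursts; rat cortical cultures exposed continuously from plating, treatment renewed DIV 5 and 9, fitted downward against DMSO.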
# [5] = CCTE_Deisenroth_AIME_384WELL_CTox_Active: Cytotoxicity Assessment (CTOX) in CCTE's 384-well Estrogen Receptor Transactivation Assay with AIME metabolic competence (metabolism positive), Deisenroth Lab (AID 2284037; active = hit-call score of the fitted dose curve at least 0.9, where 1 is the maximum;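 note: chemicals first conditioned 2 h by alginate-bound induced rat liver S9 before cells; activity means signal loss indicating cell death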)
# Method in brief: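 Chemicals pre-incubated 2 hours with alginate-immobilised phenobarbital/beta-naphthoflavone-induced male Sprague Dawley rat liver S9, then conditioned medium applied 24 hour to VM7Luc4E2 cells. Viability by fluorogenic protease substrate; 10-point series 0.002 - 200 uM.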
# [6] = target: Estrogen receptor (Homo sapiens) (UniProt P03372); test: CCTE_Deisenroth_AIME_384WELL_LUC_Inactive: CCTE's 384-well Estrogen Receptor Transactivation Assay without AIME metabolic competence (ERTA luciferase; metabolism negative), Deisenroth Lab (AID 2284038; active = hit-call score of the fitted dose curve at least 0.9, where 1 is the maximum;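 note: hits raise estrogen receptor luciferase signal so potencies reflect agonists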)
# Method in brief: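 Metabolism-negative mode: AIME lids stamped in alginate-water, no hepatic S9. 2 h chemical incubation → medium onto VM7Luc4E2 ERTA, 24 h. Readout luciferase luminescence; gain-of-signal fit vs 17beta-estradiol. Conc. 0.002 - 200 uM.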
# [7] = CCTE_Deisenroth_AIME_384WELL_CTox_Inactive: Cytotoxicity Assessment (CTOX) in CCTE's 384-well Estrogen Receptor Transactivation Assay without AIME metabolic competence (metabolism negative), Deisenroth Lab (AID 2284039; active = hit-call score of the fitted dose curve at least 0.9, where 1 is the maximum;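 note: cell viability via live-cell protease substrate cleaved to fluorescent probe; cells exposed 24 h to medium preincubated 2 h with alginate-water beads without S9; loss of fluorescence signal means loss of viability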)
# Method in brief: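 Fluorescent protease-substrate viability readout after 24 h exposure of VM7Luc4E2 cells to conditioned medium. Chemicals (0.002–200 uM) first sat 2 h over alginate-water beads, no S9. Data fitted bidirectionally, loss of signal meaning viability loss.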
# [8] = CCTE_Shafer_MEA_dev_active_electrodes_number: CCTE's Neural Network Formation Assay for Number of Active Electrodes, Shafer Lab (AID 2284040; active = hit-call score of the fitted dose curve at least 0.9, where 1 is the maximum;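 for AC50: potency for loss of active electrodes versus DMSO so lower counts are hits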)
# Method in brief: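 Developing rat cortical networks on MEAs, exposed DIV 0–12. Value is the AUC of active-electrode counts (≥5 spikes/min) from days 5, 7, 9, 12, relative to DMSO.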
# [9] = CCTE_Deisenroth_AIME_96WELL_CTox_Active: Cytotoxicity Assessment (CTOX) in CCTE's 96-well Estrogen Receptor Transactivation Assay with AIME metabolic competence (metabolism positive), Deisenroth Lab (AID 2284028; active = hit-call score of the fitted dose curve at least 0.9, where 1 is the maximum)
# Method in brief: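 Cytotoxicity in VM7Luc4E2 breast cells after 24 h exposure to medium from a 2 h metabolic pre-incubation with induced rat hepatic S9 in alginate microspheres; fluorescent live-cell protease readout, 10-point series 0.002–200 uM, n=4.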
# [10] = CCTE_Deisenroth_AIME_96WELL_CTox_Inactive: Cytotoxicity Assessment (CTOX) in CCTE's 96-well Estrogen Receptor Transactivation Assay without AIME metabolic competence (metabolism negative), Deisenroth Lab (AID 2284029; active = hit-call score of the fitted dose curve at least 0.9, where 1 is the maximum)
# Protocol: CCTE_Deisenroth_AIME_96WELL (AIME metabolism assay) is a cell-based, single-readout assay that uses VM7Luc4E2, a human mammary gland/breast cell line, with measurements taken at 24 hour after chemical dosing in a 96-well plate.CCTE_Deisenroth_AIME_96WELL_CTox_Inactive is one of four assay components measured or calculated from the CCTE_Deisenroth_AIME_96WELL assay. It is designed to make measurements of a protease substrate, a type of viability indicator, as detected with substrate cleavage to a fluorescent probe in living cells.CCTE_Deisenroth_AIME_96WELL_CTox_Inactive is a component of the CCTE_Deisenroth_AIME_96WELL assay that measures the effect of retroftting the VM7Luc ERTA assay with the Alginate Immobolization of Metabolic Enzymes (AIME) metabolism method. AIME is optimized to impart phase I hepatic metabolism using phenobarbital/beta-naphthoflavone induced hepatic S9 from male Sprague Dawley rats. Parent chemicals are incubated for 2 hours in the AIME assay prior to transfer to the VM7Luc ERTA assay plate. […] This endpoint evaluates cytotoxicity in metabolism negative mode. Using a type of flourescent probe in VM7Luc cells, loss-of-signal activity can be used to understand loss of viability. This assay endpoint, CCTE_Deisenroth_AIME_96WELL_CTox_Inactive, was analyzed with bidirectional fitting in the ERTA assay. […]
# Chain of Estrogen receptor (Homo sapiens) (P03372 whole entry, looked up): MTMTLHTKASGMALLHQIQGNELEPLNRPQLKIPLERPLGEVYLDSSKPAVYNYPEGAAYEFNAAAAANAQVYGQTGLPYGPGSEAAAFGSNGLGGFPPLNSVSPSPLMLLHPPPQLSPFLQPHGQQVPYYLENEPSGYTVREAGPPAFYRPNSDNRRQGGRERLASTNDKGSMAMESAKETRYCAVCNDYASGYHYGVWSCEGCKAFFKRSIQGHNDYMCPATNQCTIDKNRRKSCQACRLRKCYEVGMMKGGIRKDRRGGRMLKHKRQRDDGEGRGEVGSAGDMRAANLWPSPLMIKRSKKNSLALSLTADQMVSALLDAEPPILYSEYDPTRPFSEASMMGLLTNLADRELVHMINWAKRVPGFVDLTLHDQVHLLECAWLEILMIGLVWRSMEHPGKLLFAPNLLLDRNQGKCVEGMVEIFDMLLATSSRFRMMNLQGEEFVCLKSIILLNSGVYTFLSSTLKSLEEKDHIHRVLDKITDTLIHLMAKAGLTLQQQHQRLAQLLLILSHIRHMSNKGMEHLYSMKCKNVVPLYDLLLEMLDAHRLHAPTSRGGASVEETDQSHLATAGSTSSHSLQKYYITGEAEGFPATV
structure (smiles),measurement,setting,value
C=C(C)CN(CC)c1c([N+](=O)[O-])cc(C(F)(F)F)cc1[N+](=O)[O-],outcome,[1],inactive
same,outcome,[2],inactive
same,AC50,[3],12.8 µM (active)
same,AC50,[4],18.6 µM (active)
same,outcome,[5],inactive
same,outcome,[6],inactive
same,outcome,[7],inactive
same,AC50,[8],16.9 µM (active)
CCOc1cc(C(C)(C)C)ccc1C1COC(c2c(F)cccc2F)=N1 (stereo unspecified),AC50,[1],20 µM (active)
COC(=O)N(C(=O)N1CO[C@@]2(C(=O)OC)Cc3cc(Cl)ccc3C2=N1)c1ccc(OC(F)(F)F)cc1,AC50,[1],26.6 µM (active)
same,outcome,[3],inactive
same,AC50,[4],23.1 µM (active)
same,outcome,[5],inactive
same,outcome,[7],inactive
same,AC50,[8],21.2 µM (active)
CC1(C)CCC(=Cc2ccc(Cl)cc2)C1(O)Cn1cncn1 (stereo unspecified),outcome,[1],inactive
CCCCC(O)(Cn1cncn1)c1ccc(Cl)cc1Cl (stereo unspecified),outcome,[1],inactive
same,AC50,[5],162 µM (active)
same,AC50,[7],100 µM (active)
Nc1c(Cl)c(F)nc(OCC(=O)O)c1Cl,outcome,[1],inactive
CC1(C)C(C(=O)OC(C#N)c2cccc(Oc3ccccc3)c2)C1(C)C (stereo unspecified),AC50,[1],1.03 µM (active)
same,outcome,[3],inactive
same,AC50,[4],12.6 µM (active)
same,AC50,[8],19 µM (active)
OC(c1ccc(Cl)cc1)(c1ccc(Cl)cc1)C(Cl)(Cl)Cl,AC50,[1],8.65 µM (active)
CCOC(=O)C(C)OC(=O)c1cc(Oc2ccc(C(F)(F)F)cc2Cl)ccc1[N+](=O)[O-] (stereo unspecified),outcome,[1],inactive
same,outcome,[2],inactive
same,outcome,[3],inactive
same,outcome,[4],inactive
same,outcome,[5],inactive
same,outcome,[6],inactive
same,AC50,[7],100 µM (active)
same,outcome,[8],inactive
CCCN(CC)CC1COC2(CCC(C(C)(C)C)CC2)O1 (stereo unspecified),outcome,[1],inactive
same,AC50,[3],0.066 µM (active)
same,AC50,[4],0.335 µM (active)
same,AC50,[8],0.246 µM (active)
CNC(=O)Oc1cccc2ccccc12,outcome,[1],inactive
same,outcome,[3],inactive
same,AC50,[4],15 µM (active)
same,AC50,[8],15 µM (active)
CC1(C)C(C=C(Cl)Cl)C1C(=O)OC(C#N)c1cccc(Oc2ccccc2)c1 (stereo unspecified),AC50,[1],3.97 µM (active)
same,outcome,[9],inactive
same,outcome,[10],inactive
same,AC50,[2],40.8 µM (active)
same,AC50,[3],2.98 µM (active)
same,outcome,[3],inactive
same,AC50,[4],10 µM (active)
same,outcome,[4],inactive
same,AC50,[6],57.9 µM (active)
same,AC50,[7],2.33 µM (active)
same,AC50,[8],9 µM (active)
same,outcome,[8],inactive
COP(=S)(OC)SCn1nnc2ccccc2c1=O,outcome,[1],inactive
same,outcome,[2],inactive
same,outcome,[3],inactive
same,outcome,[4],inactive
same,outcome,[5],inactive
same,outcome,[6],inactive
same,AC50,[7],100 µM (active)
Cc1ccc(N=CN(C)C=Nc2ccc(C)cc2C)c(C)c1,outcome,[1],inactive
same,outcome,[2],inactive
same,outcome,[5],inactive
same,outcome,[6],inactive
N#CN=C1SCCN1Cc1ccc(Cl)nc1,outcome,[1],inactive
same,outcome,[3],inactive
same,outcome,[4],inactive
same,outcome,[8],inactive
N#Cc1c[nH]cc1-c1cccc2c1OC(F)(F)O2,outcome,[1],inactive
Cn1c(-c2ccccc2)cc(-c2ccccc2)[n+]1C,AC50,[1],36.8 µM (active)
CN/C(=N\[N+](=O)[O-])NCc1cnc(Cl)s1,outcome,[1],inactive
same,outcome,[3],inactive
same,outcome,[4],inactive
same,outcome,[8],inactive
CO/N=C(/C1=NOCCO1)c1ccccc1Oc1ncnc(Oc2ccccc2Cl)c1F,AC50,[1],20 µM (active)
same,AC50,[3],589 nM (active) and 960 nM (active)
same,AC50,[4],1.75 µM (active) and 1.24 µM (active)
same,AC50,[5],32.8 µM (active)
same,AC50,[7],15.3 µM (active)
same,AC50,[8],1.2 µM (active) and 1.05 µM (active)
Clc1nc(Cl)nc(Nc2ccccc2Cl)n1,outcome,[1],inactive
Cc1c(COC(=O)[C@@H]2[C@H](/C=C(\Cl)C(F)(F)F)C2(C)C)cccc1-c1ccccc1,AC50,[1],0.786 µM (active)
same,AC50,[3],847 nM (active) and 2.07 µM (active)
same,AC50,[4],1.65 µM (active) and 1.51 µM (active)
same,AC50,[8],2.84 µM (active) and 3.36 µM (active)
CCCC(=NOCC)C1=C(O)CC(CC(C)SCC)CC1=O (stereo unspecified),AC50,[1],28.2 µM (active)
same,outcome,[2],inactive
same,outcome,[6],inactive
same,outcome,[7],inactive
O=C(Nc1ccccc1-c1ccc(Cl)cc1)c1cccnc1Cl,AC50,[1],25.3 µM (active)
same,outcome,[2],inactive
same,AC50,[3],4.96 µM (active)
same,outcome,[3],inactive
same,AC50,[4],9.36 µM (active)
same,outcome,[4],inactive
same,outcome,[6],inactive
same,AC50,[8],9.92 µM (active)
same,outcome,[8],inactive
CCOc1nc(F)cc2nc(S(=O)(=O)Nc3c(Cl)cccc3Cl)nn12,outcome,[1],inactive
same,outcome,[5],inactive
same,outcome,[6],inactive
same,AC50,[7],146 µM (active)
CC(C)N1C(=O)c2ccccc2NS1(=O)=O,outcome,[1],inactive
same,outcome,[2],inactive
same,outcome,[6],inactive
COCC(=O)N(c1c(C)cccc1C)C(C)C(=O)OC (stereo unspecified),outcome,[1],inactive
CC(C)C1(C)N=C(c2ncccc2C(=O)O)NC1=O (stereo unspecified),outcome,[1],inactive
CC(C)=CC1C(C(=O)OCc2coc(Cc3ccccc3)c2)C1(C)C (stereo unspecified),AC50,[1],20 µM (active)
same,outcome,[2],inactive
same,outcome,[3],inactive
same,outcome,[4],inactive
same,outcome,[5],inactive
same,outcome,[6],inactive
same,outcome,[7],inactive
same,outcome,[8],inactive
Cc1nc(N(C)C)nc(OC(=O)N(C)C)c1C,AC50,[1],20 µM (active)
